High-throughput results (PubChem BioAssay)
VP16 counter: VP16 counterscreen qHTS for inhibitors of ROR gamma transcriptional activity; Drosophila S2 Gal4-VP16 UAS-luciferase, luminescence, 20 h; Potency, µM (highest dose often 53.6 µM), inactives show top-dose activity, negative = inhibition, actives largely listed as inhibitors; hit rate 3.5% among 310,000; AID 2546, 2010;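 further: Gal4-VP16 expression switched on by copper sulfate through the metallothionein promoter; potency means the concentration at half of the fitted maximal effect; nearly all actives have a fitted effect of over 50% in size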
TDP1 cell CPT: qHTS for Inhibitors of human tyrosyl-DNA phosphodiesterase 1 (TDP1): qHTS in cells in presence of CPT; Potency, µM (doses to about 46.2 µM), for the others: at the highest dose activity change, negative = growth inhibition, hits mostly inhibitors; AID 686979, 2013; chicken DT40 Tdp1-/-;hTDP1 cells + 20 nM CPT, ATP luminescence, 48 h; hit rate 12% among 420,000; further: potency means the concentration at half of the fitted maximal effect; nearly all actives have a fitted effect of over 55% in size
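Chicken DT40 Tdp1-/- cells complemented with human TDP1, 400 cells/well, exposed to compounds plus 20 nM camptothecin for at least 48 h at 37 C; viability read as ATP content by CellTiter-Glo luminescence.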
LDHA inh: qHTS assay for inhibitors of human lactate dehydrogenase. purified LDHA, NADH/diaphorase-resazurin fluorescence; active compounds read low. hit rate 0.15% among 480,000. L-lactate dehydrogenase A chain (Homo sapiens), P00338. activity change, % (values are at about 110 or 230 µM). AID 1347041, 2019; in the data active means activity change below about -30%; inconclusive means mostly about -25% to -30%;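 further: plate controls were DMSO wells for no effect and wells without enzyme for full effect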
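Human LDH5 at 2 nM final in Tris HCl pH 7.4 with 0.06 mM NADH and 0.2 mM pyruvate, reacted 5 minutes at room temperature. Remaining NADH coupled via diaphorase/resazurin; resorufin fluorescence read at 0 and 20 minutes, normalized to enzyme-free and DMSO wells.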
TDP1 cell noCPT: qHTS for Inhibitors of human tyrosyl-DNA phosphodiesterase 1 (TDP1): qHTS in cells in absence of CPT; DT40 Tdp1-/- hTDP1 cells, no CPT, ATP luminescence, 48 h; Potency, µM (highest dose often 46.2 µM), without a hit: at the top dose activity change, negative = growth inhibition, actives largely listed as inhibitors; hit rate 15% among 420,000; AID 686978, 2013; further: potency means the concentration at half of the fitted maximal effect; nearly all actives have a fitted effect of over 55% in size
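No-CPT arm: Tdp1-/-;hTDP1 DT40 cells (400/well) plus compounds, incubated ≥48 hr at 37 °C. Readout CellTiter-Glo luminescence.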
IL1B secr inh: qHTS for Inhibitors of Inflammasome Signaling: IL-1-beta AlphaLISA Primary Screen; THP-1 LPS/ATP IL-1B secretion, AlphaLISA, 16 h; active compounds read low; activity change, % at 57.5 µM; hit rate 4.7% among 360,000; AID 743279, 2014; in the data active means activity change below about -50%; inconclusive means mostly about -30% to -49%
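THP-1 cells pretreated 1 hr with compounds (up to 57.5 uM final), then stimulated with LPS (250 ng/mL final) plus ATP (1.25 mM final); secreted IL-1B measured by AlphaLISA after 16 hr, decreased signal indicating inhibition.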
RORgamma inh: qHTS for inhibitors of ROR gamma transcriptional activity; Nuclear receptor ROR-gamma (Mus musculus), P51450; Drosophila S2 Gal4-RORgamma UAS-luciferase reporter, 20 h; Potency, µM (top dose mostly 53.6 µM), without a hit: at the top dose activity change, negative = inhibition, usual class: inhibitors; hit rate 5.4% among 310,000; AID 2551, 2010; further: potency means the concentration at half of the fitted maximal effect; nearly all actives have a fitted effect of over 60% in size
Target sequence (P51450 whole entry, looked up, the tested form may be a part): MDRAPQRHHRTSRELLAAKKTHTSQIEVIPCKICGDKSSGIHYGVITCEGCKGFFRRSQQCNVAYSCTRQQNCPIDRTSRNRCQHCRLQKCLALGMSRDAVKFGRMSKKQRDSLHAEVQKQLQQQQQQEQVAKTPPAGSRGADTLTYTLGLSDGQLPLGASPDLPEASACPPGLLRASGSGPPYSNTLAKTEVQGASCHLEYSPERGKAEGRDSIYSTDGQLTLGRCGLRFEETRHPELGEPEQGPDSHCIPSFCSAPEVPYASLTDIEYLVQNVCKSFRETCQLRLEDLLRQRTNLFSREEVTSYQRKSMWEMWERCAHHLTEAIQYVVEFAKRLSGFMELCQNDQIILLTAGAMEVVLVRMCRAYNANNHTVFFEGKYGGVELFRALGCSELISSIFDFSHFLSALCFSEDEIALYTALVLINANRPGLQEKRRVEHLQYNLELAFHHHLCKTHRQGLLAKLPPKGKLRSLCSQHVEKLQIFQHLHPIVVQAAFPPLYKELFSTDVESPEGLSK
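Read-out: Photinus luciferase luminescence; inhibitors lower reporter signal. Insect Schneider cells with Gal4-ROR gamma fusion under metallothionein promoter, UAS reporter; 700 uM final copper sulfate induction, 20 hr, ambient temperature.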
Starred values were filed as active, the others as inactive; ? = inconclusive; nt = not tested or not shown; [ ] = another dose, or the depositor's remark. The list is not random: actives were taken first. Their share in the collection is about 18%. Unless noted, the call rests on the fitted dose curve; in most records, active means well fitted curve in the direction sought with a large enough effect; inconclusive means small, poorly fitted or top-dose-only effect, or another doubt; inactive means no such curve, though single readings can be large; an effect the other way counts as inactive or inconclusive. Unless noted, on the % scale 0 is the no-effect control and ±100 the full control effect.

SMILES	VP16 counter	TDP1 cell CPT	LDHA inh	TDP1 cell noCPT	IL1B secr inh	RORgamma inh
CCOC(=O)c1c(C)[nH]c(C)c1S(=O)(=O)N1CCCC(C(=O)N2CCN(c3ccc(Cl)cc3)CC2)C1 (stereo not given)	nt	16.4µM*	-1.1	?	nt	nt
CCC(CC)NC(=O)Cn1cnc2c1c(=O)n(C)c(=O)n2C	nt	nt	3.3	nt	nt	nt
Cc1ccc(OC(=O)C(C)Oc2ccc(Cl)cc2Cl)c(C)c1 (stereo not given)	nt	nt	2.9	nt	nt	nt
CC(C)Cc1nc2oc3c(NCC(C)O)ncnc3c2c2c1CCCC2 (stereo not given)	-11.4%	?	2.1	14.6µM*	0.0	18.7%
Cc1nc(Cl)sc1C(=O)Nc1ccccc1	-17.8%	7.8%	-4.5	-24.9%	4.4	0.6%
Cc1cc(C)cc(NC(=O)CCCn2cnc3c2c(=O)n(C)c(=O)n3C)c1	nt	nt	0.8	nt	nt	nt
COC(=O)c1ccc2nc(-c3ccco3)c(Cc3cccc(F)c3)n2c1	nt	16.4µM*	1.5	18.4µM*	28.0	nt
COc1cc(NC(=O)[C@H]2CCCN2S(=O)(=O)c2cccc3cccnc23)cc(OC)c1OC	nt	14.6µM*	-7.5	?	1.9	nt
O=C(Nc1c(NCc2ccccc2)c2ccccc2oc1=O)c1ccccc1	nt	nt	4.5	nt	nt	nt
Clc1cc2cccnc2c2ncccc12	nt	-5.2%	5.5	1.2%	230.0	nt
Oc1ccc(-c2n[nH]c(=S)n2Cc2ccco2)cc1	-0.8%	-13.9%	-5.1	-13.0%	0.0	-44.3%
CC(=O)c1c(C)oc2ccc(NS(=O)(=O)c3ccc(F)cc3C)cc12	12.6µM*	23.1µM*	-7.0	18.4µM*	7.3	?
COc1ccc(OC)c(-c2nnc(SCC(=O)N3CCCc4ccccc43)o2)c1	-2.5%	?	-8.8	?	-9.0	-0.7%
Cc1cn([C@H]2C[C@H](N=[N+]=[N-])[C@@H](CO)O2)c(=O)[nH]c1=O	-1.9%	21.1µM*	-7.1	7.5µM*	82.7	-7.1%
Cc1ccc(C(=O)Nc2nc3ccccc3c(=O)s2)cc1	?	18.4µM*	2.0	18.4µM*	-93.8*	14.1µM*
CCN1C(=O)/C(=C/c2cccs2)SC1=Nc1ccc(OC)cc1	-5.7%	7.31µM*	-6.9	4.11µM*	-3.3	12.6%
O=S(=O)(NCCc1nnc2ccc(SCc3ccc(C(F)(F)F)cc3)nn12)c1ccccc1	nt	14.6µM*	2.9	?	nt	nt
CCc1ccc(OCCCCCn2ccnc2)cc1	?	?	-13.2	18.4µM*	-29.9	11.2µM*
Cn1nc(C(=O)Nc2ccccc2Br)c2ccccc2c1=O	nt	nt	-0.3	nt	nt	nt
COc1cccc(NC(=O)NC2CCN(c3nc(C)cc(C)n3)CC2)c1	nt	nt	5.0	nt	nt	nt
CSc1ccc(CCNC(=O)c2ccc(-n3c(C)cc4c3CCCC4)cc2)cc1	nt	20.6µM*	3.3	18.4µM*	nt	nt
C=C(C)C(=O)c1ccc(OC)cc1	-4.2%	nt	nt	nt	nt	20.8%
CC(C)c1ccc(-c2nn(-c3ccccc3)cc2C2C(C#N)=C(N)OC3=C2C(=O)CC(C)(C)C3)cc1 (stereo not given)	-0.1%	?	-3.1	18.4µM*	-29.2	19.9%
Nc1ccc(/C=C/c2nccc3ccccc23)cc1	nt	?	-1.0	?	nt	nt
Cc1nc(NC(=O)c2ccccc2)sc1-c1csc(Nc2ccc(F)cc2)n1	?	nt	nt	nt	nt	24.3%
SMILES	VP16 counter	TDP1 cell CPT	LDHA inh	TDP1 cell noCPT	IL1B secr inh	RORgamma inh
COC(=O)C1CCN(c2nc3ccccc3nc2C(C#N)C(=O)OCC(C)C)CC1 (stereo not given)	-0.8%	23.1µM*	-2.4	11.6µM*	-4.3	0.2%
COc1ccc(CCNC(=O)c2cc(-c3ccc(C)cc3O)n[nH]2)cc1OC	0.5%	?	-0.3	20.6µM*	9.6	-13.6%
Cc1ccc(Nc2nc(-c3sc(C)nc3C)cs2)cc1	-0.9%	0.92µM*	1.4	0.581µM*	71.0	?
CN(C)C=Nc1ccc2nc3c(cc2c1)[nH]c1ccccc13	?	?	3.5	11.6µM*	16.4	?
CCOC(=O)c1c(C)nc2ccccc2c1-c1ccccc1	?	?	-1.5	18.4µM*	-1.2	2.7%[10 µM]
O=C(COC(=O)c1cccc(O)c1)Nc1ccc(OC(F)F)cc1	-2.1%	1.6%	2.3	-27.9%	-7.1	23.9%
CCOC(=O)CN1NC2(CCCCC2)NC1=S	?	-2.7%	2.4	6.3%	10.2	15.8µM*
CCCN(CCC)C(=O)Cn1c(=O)c2sccc2n2c(=S)sc(-c3ccccc3)c12	0.6%	-16.4%	-3.7	-12.1%	23.0	2.8%
CC(C)c1cnc2c(c1SCc1ccc([N+](=O)[O-])cc1)c(=O)n(C)c(=O)n2C	nt	?	-0.7	8.2µM*	nt	nt
Cc1ccc(S(=O)(=O)N(C)Cc2c(C)nn(-c3ccccc3)c2C)cc1	nt	nt	4.1	nt	nt	nt
O=C1c2ccccc2C(=O)N1CC(O)Cn1nnc2ccccc21 (stereo not given)	-8.3%[0.365 µM]	1.1%	0.8	-0.8%	18.9	5.6%
Cc1cc(C)c2[nH]c(=O)c(CN(Cc3cccs3)C(=S)NCc3ccco3)cc2c1	10.6%	13µM*	-3.4	10.3µM*	-17.2	-11.0%
Cc1ccc(C(=O)N2CCC(C(=O)NC3CCCCCC3)CC2)cc1	-13.9%	-11.6%	-7.6	-12.8%	20.6	-21.1%
CC1CCN(C(=O)CSc2c(C(C)C)cnc3c2c(=O)n(C)c(=O)n3C)CC1	nt	25.9µM*	-3.5	16.4µM*	nt	nt
COc1ccc(-c2cc(C(=O)N3CCN(c4ncccn4)CC3)c3ccccc3n2)cc1	nt	?	2.2	?	-16.1	nt
COc1cc(OC)cc(OC2(C)CCN(Cc3ccc(OC(C)C)cc3)C2)c1 (stereo not given)	nt	25.9µM*	-2.8	23.1µM*	13.4	nt
